Bioassay records deposited in PubChem BioAssay by National Center for Advancing Translational Sciences (NCATS).
ATXN2 expr inh – Primary qHTS for Inhibitors of ATXN expression. HEK-293 ATXN2-luciferase reporter, luminescence, 24 h. Potency, µM (doses to about 57 µM), hits mostly inhibitors. 360,000 tested, 0.72% active. AID 1745845, 2022; note: nearly all actives have a fitted effect of over 55% in size
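ATXN2-luciferase reporter cells (luciferase flanked by upstream and downstream ATXN2 gene portions) were treated 24 h at 37 °C with compounds at up to 57 uM. SteadyGlo luminescence gave expression; GF-AFC fluorescence gave viability.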
TGFb inhibitor – qHTS for Inhibitors of TGF-b. AID 588855, 2011. 410,000 tested, 1.2% active. Potency, µM (top dose mostly 46.1 µM), actives largely listed as inhibitors. HepG2 CAGA-GFP TGF-b/SMAD3 reporter, GFP fluorescence, 18 h; TGF-beta stimulated, 500 pg/mL final; note: nearly all actives have a fitted effect of over 65% in size
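First, reporter cells (HEPG2 CAGA-GFP) rested 2 h at 37 degrees C. Next, compounds were pinned in and TGF-beta added to 500 pg/mL final. After 18 h, GFP was imaged per cell and summed per well.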
ATXN viability – Viability Counterscreen for Primary qHTS for Inhibitors of ATXN expression; S2 cells (HEK-293 line with an ATXN2-luciferase reporter) viability, CellTiter-Fluor protease fluorescence, 24 h; Potency, µM (series often up to 56.7 µM), actives largely listed as cytotoxic; 400,000 tested, 0.49% active; AID 651635, 2014; note: nearly all actives have a fitted effect of over 40% in size
DT40 TDP1 no CPT – qHTS for Inhibitors of human tyrosyl-DNA phosphodiesterase 1 (TDP1): qHTS in cells in absence of CPT. DT40 Tdp1-/- hTDP1 cells, no CPT, ATP luminescence, 48 h. Potency, µM (highest dose often 46.2 µM), most hits filed as inhibitors. 420,000 tested, 15% active; note: nearly all actives have a fitted effect of over 55% in size
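Readout: luminescence from CellTiter-Glo after 30 min in the dark at RT. Cells: DT40 Tdp1-/- with stable hTDP1, 400/well. Exposure: compounds alone, ≥48 hr, 37 °C.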
HepG2 tox – qHTS for Inhibitors of TGF-b: Cytotox Counterscreen; 410,000 tested, 0.76% active; AID 588856, 2011; HepG2 CAGA-GFP viability, ATP luminescence, 18 h; Potency, µM (top dose mostly 46.1 µM), usual class: cytotoxic
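HepG2 CAGA-GFP cells (1000/well, DMEM with 1% FBS) received compound, then TGF-beta at 500 pg/mL final, and were incubated 18 hours at 37 degrees C. Viability was read by CellTiter-Glo luminescence. Media-only wells were set as complete cell-killing and DMSO as no toxicity.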
TDP1 cell CPT – qHTS for Inhibitors of human tyrosyl-DNA phosphodiesterase 1 (TDP1): qHTS in cells in presence of CPT; 420,000 tested, 12% active; chicken DT40 Tdp1-/-;hTDP1 cells + 20 nM CPT, ATP luminescence, 48 h; Potency, µM (series often up to 46.2 µM), usual class: inhibitors; note: nearly all actives have a fitted effect of over 55% in size
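Chicken DT40 Tdp1-/- cells stably complemented with human TDP1 were seeded at 400 cells/well in medium containing 20 nM camptothecin, exposed to pin-transferred compounds, and grown at 37 °C for at least 48 hr. Viability was read as ATP luminescence.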
A number is an active result; . = inactive; ? = inconclusive; / = no result shown; [ ] = dose if it differs, or a comment. This is a sample that favours compounds with a hit; in the whole collection about 17% have one here. Calls come from the whole dose curve; as a rule, active = well fitted curve in the direction sought with a large enough effect; inconclusive = small, poorly fitted or top-dose-only effect, or another doubt; inactive = no such curve, though single readings can be large; an effect the other way counts as inactive or inconclusive.

SMILES	ATXN2 expr inh	TGFb inhibitor	ATXN viability	DT40 TDP1 no CPT	HepG2 tox	TDP1 cell CPT
COc1ccccc1NC(=O)CSc1nc2nccnc2c(=O)n1Cc1cccs1	/	.	?	?	.	?
Cc1ccccc1NC(=O)c1sc2nc3c(c(-c4ccco4)c2c1N)CCC3	.	.	.	?	.	?
O=S1(=O)C=C(Sc2nc3ccccc3s2)c2ccccc21	?	2.8µM	7.1µM	0.65µM	11µM	0.82µM
CCc1sc(C(=O)Nc2ncccc2C)cc1C	.	.	.	.	.	.
Cc1cccc(NC(=O)CN(C)C(=O)Cc2ccc(-c3ccccc3)cc2)c1C	/	.	/	.	.	?
CCOC(=O)C1=C(C)NC(C)=C(C(=O)OCC)C1c1ccc(OC)cc1	.	.	.	23µM	.	15µM
Cc1ccc(-c2nc3ccccn3c2Nc2ccc3c(c2)OCCO3)s1	.	.	.	.	.	.
Cc1c(C(=O)O)cnc2c([N+](=O)[O-])cnn12	.	.	?	18µM	.	10µM
O=c1[nH]c(SCc2ccc(F)cc2)nc2c1CCCC2	.	.	.	?	.	?
COc1ccc(CN2CCC[C@]3(N[C@H](c4ccccc4)[C@@H]4C(=O)N(C)C(=O)[C@@H]43)C2=O)cc1	.	.	.	.	.	.
O=C(Nc1nnc([C@@H]2C[C@H](O)[C@@H](CO)O2)s1)Nc1ccccc1C(F)(F)F	.	.	.	.	.	.
CC(=O)Nc1cccc(-c2ccnc3c2CC(C(=O)Nc2ccccc2)O3)c1 (centres undefined)	.	.	.	?	.	?
CCOc1cc(N2CCOCC2)c(OCC)cc1NS(=O)(=O)c1ccc(Cl)s1	.	.	?	2.91µM	.	4.61µM
CC(=O)Nc1cccc(NC(=O)COc2ccccc2C)c1	.	.	.	.	.	12µM
OC1(c2ccc(Br)cc2)CCN(Cc2cccc(Br)c2)CC1	/	?	.	?	11µM	21µM
COc1ccc(S(=O)(=O)Nc2cccc3c2O[C@H](CN(C)Cc2ccc(Oc4ccccc4)cc2)[C@@H](C)CN([C@H](C)CO)C3=O)cc1	?	?	?	21µM	.	16µM
COc1ccc(/C(C)=N/NC(=O)C(NC(=O)c2ccccc2)c2n[nH]c(=O)c3ccccc23)c(OC)c1 (centres undefined)	.	.	.	.	.	.
CCOP(=O)(OCC)c1nc(-c2ccc(Cl)cc2Cl)oc1N1CCCCC1	.	?	.	18.4µM	.	11.6µM
CC1(C(=O)NCc2ccc3c(c2)OCO3)CCN1C(=O)CC1CCCC1 (centres undefined)	.	.	.	?	.	?
CCOc1ccccc1NC(=O)/C=C/C(N)=O	?	?	/	4.1µM	.	4.1µM
O=C(Nc1ccccc1[N+](=O)[O-])C1(c2ccccc2)CCOCC1	.	.	.	16µM	.	?
CCCCCCN1C[C@H](n2cc(-c3ccc(F)cc3)nn2)[C@@H](O)C[C@@H]1c1ccccc1	.	?	.	?	.	?
O=C(CSc1nc(-c2ccccc2)c(-c2ccccc2)[nH]1)Nc1ccc2c(c1)OCO2	.	.	.	13µM	.	?
O=C(/C=C\C=C/c1ccc2c(c1)OCO2)N1CCCCC1	/	/	.	/	/	/
COc1cc(CN2CCNC(=O)C2CC(=O)N2CCCN(C(C)=O)CC2)cc(OC)c1 (centres undefined)	.	.	.	.	.	.
SMILES	ATXN2 expr inh	TGFb inhibitor	ATXN viability	DT40 TDP1 no CPT	HepG2 tox	TDP1 cell CPT
NC(=O)c1nsc(C(=O)N(CCc2ccccc2)C(C(=O)NC2CCCC2)c2ccco2)c1N (centres undefined)	.	.	.	?	.	?
C/C(=N\NC(=O)c1ccc(NS(=O)(=O)c2cccs2)cc1)c1ccc(O)cc1O	.	?	.	?	.	?
CCCCOC(=O)c1c(C)oc2c1cc(NS(=O)(=O)c1cc(OC)ccc1OC)c1ccccc12	.	?	.	21µM	.	?
C=C(C)Cc1c(C)c(C#N)c2[nH]c3ccccc3n2c1=O	.	.	.	?	.	.
Clc1ccccc1CSc1nc2ccncc2[nH]1	.	.	.	23µM	.	?
CS(=O)(=O)N1CCN(c2nnc(-c3ccccc3)c3ccccc23)CC1	.	.	.	.	.	.
C[C@H]1CN([C@@H](C)CO)C(=O)c2cccc(NC(=O)C3CC3)c2O[C@H]1CN(C)S(=O)(=O)c1ccccc1	.	.	.	.	.	.
O=C(CNC(=O)c1ccc2c(c1)OCCO2)N=Nc1c(O)[nH]c2ccccc12	.	.	.	.	.	.
COC(=O)CS(=O)(=O)c1nnc([C@H](Cc2ccccc2)NC(=O)OC(C)(C)C)o1	?	?	/	1.6µM	.	1.5µM
CC(=O)Nc1ccc(NC(=S)NC(=O)c2ccc(C(C)(C)C)cc2)cc1	/	/	/	.	/	.
COc1cc(OC)c(NC(=O)N2CCC(CN3CCOCC3)CC2)cc1Cl	/	.	/	.	.	.
COc1cc(NC(=O)CSc2ccc(-c3sc(C)nc3C)nn2)cc(OC)c1	/	?	/	18µM	.	21µM
CC(C)C1C(c2ccccc2)NC(c2ccccc2)CC1(O)c1ccc(F)cc1 (centres undefined)	?	.	?	15µM	.	?
CCOc1ccccc1N1CCN(C(=O)c2cc3c(C)cc(C)cc3[nH]2)CC1	.	.	.	23µM	.	?
COC(=O)N/N=C/c1cn(CC(C)COc2ccccc2)c2ccccc12 (centres undefined)	?	.	.	23µM	.	?
O=C(NNc1c(Cl)cncc1Cl)c1cccs1	.	.	.	.	.	.
O=C(CN1C(=O)c2ccccc2S1(=O)=O)Nc1cccc(S(=O)(=O)N2CCCCC2)c1	.	.	.	18.4µM	.	?
CCOc1ccc(Nc2c3c(nc4nncn24)CCC3)cc1	.	?	?	?	.	?
CN(C)c1ccc(/C=C2/CCc3ccccc32)cc1	/	15.8µM	/	10µM	.	14.1µM
O=C(NC1CCCc2ccccc21)c1ccc2c(c1)sc1nc(-c3ccccc3)cn12 (centres undefined)	/	.	/	18.4µM	.	8.2µM
COC(=O)[C@]12CCCCC=C1N(Cc1cccc3ccccc13)C(=O)[C@H](CC(=O)NCCCN1CCCC1=O)C2	.	/	.	16µM	/	?
O=C(Nc1ccc(Cl)cc1)C1Cc2c(-c3ccc(Cl)cc3)ccnc2O1 (centres undefined)	?	?	.	21µM	.	23µM
CCOC(=O)C1=C(C)NC(=S)NC1/C=C/c1ccccc1 (centres undefined)	.	?	.	.	.	.
O=C1CCCC2=C1C(c1ccc3c(c1)OCO3)c1c([nH]n(-c3ccccc3)c1=O)N2 (centres undefined)	.	.	.	13µM	.	.
Cc1ccc(/C=N/NC(=O)CNC(=O)c2ccc(S(=O)(=O)N(C)C)cc2)o1	.	.	.	.	.	.
Cc1ccc(-c2ccc(C3C4C=CCCC4(C)C(=O)N3Cc3ccccc3)c(F)c2)cc1 (centres undefined)	/	.	/	/	.	/
